Reference: PubChem BioAssay (EPA / NIEHS)
Inconclusive results are not listed. The source made the active and inactive calls. How the source made its calls: active means hit-call score of the fitted dose curve at least 0.9, where 1 is the maximum; inconclusive means response in the unintended direction; inactive means score below 0.9.

Assays:
[1] = biological target: human Peroxisome Proliferator-activated Receptor alpha (PPARa), PPARA (gene 5465) (UniProt Q07869); test: ATG_PPARa_TRANS: Attagene TRANS-FACTORIAL HepG2 Assay for human Peroxisome Proliferator-activated Receptor alpha (PPARa) (AID 2283001);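 on AC50: potency for gain of reporter signal over DMSO so agonist or activator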
Summary of the method: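 Reporter transcripts quantified by RT-PCR plus capillary electrophoresis after 24 h treatment, fitted upward relative to DMSO. Cells: human HepG2 transiently carrying multiple GAL4-UAS reporter units driven by NR-Gal4 chimeras.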

[2] = biological target: human Peroxisome Proliferator-activated Receptor delta (PPARd), PPARD (gene 5467) (UniProt Q03181); test: ATG_PPARd_TRANS: Attagene TRANS-FACTORIAL HepG2 Assay for human Peroxisome Proliferator-activated Receptor delta (PPARd) (AID 2283002)
Summary of the method: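 Transient HepG2 transfection (multiple GAL4-UAS RTUs, chimeric receptor-Gal4); 24 h dosing; total RNA → oligo(dT) RT → PCR → 6-FAM primer extension → HpaI cut → CE. Positive direction vs DMSO.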

[3] = biological target: human Retinoic Acid Receptor beta (RARb), RARB (gene 5915) (UniProt P10826); test: ATG_RARb_TRANS: Attagene TRANS-FACTORIAL HepG2 Assay for human Retinoic Acid Receptor beta (AID 2283004)
Summary of the method: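 Transient transfection of HepG2 with multiple reporter units → chemical dosing, 24 h → total RNA isolation → RT with oligo(dT) → reporter-specific PCR, 6-FAM primer extension, HpaI digest → capillary electrophoresis. Positive direction vs DMSO control.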

[4] = biological target: Retinoic acid receptor alpha (Homo sapiens) (UniProt P10276); test: ATG_RARa_TRANS: Attagene TRANS-FACTORIAL HepG2 Assay for human Retinoic Acid Receptor alpha (RARa) (AID 2283005)
Summary of the method: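 Reporter transcripts, measured by RT-PCR with fluorescent labeling and capillary electrophoresis after 24 h dosing, reflect activity of an exogenous human RARa–GAL4 fusion in transiently transfected HepG2. Fitted for increase relative to DMSO.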

[5] = biological target: Nuclear receptor subfamily 1 group I member 2 (Homo sapiens) (UniProt O75469); test: ATG_PXR_TRANS: Attagene TRANS-FACTORIAL HepG2 Assay for human Pregnane X Receptor (PXR) (AID 2283008)
Summary of the method: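 Trans-factorial format: exogenous NR-Gal4 fusion activity, not endogenous factor, in transfected human HepG2 liver cells. After 24 h dosing, RNA isolated, reverse-transcribed, amplified and resolved by capillary electrophoresis; induction scored versus DMSO.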

[6] = biological target: human Retinoic Acid Receptor gamma (RARg), RARG (gene 5916) (UniProt P13631); test: ATG_RARg_TRANS: Attagene TRANS-FACTORIAL HepG2 Assay for human Retinoic Acid Receptor gamma (RARg) (AID 2283009)
Summary of the method: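 TRANS format measured activity of exogenous NR-GAL4 fusion (RARg) in transfected HepG2 liver cells after 24 h dosing. Induced reporter RNA was detected by RT-PCR/capillary electrophoresis fluorescence, analysed in the positive direction against DMSO.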

[7] = biological target: human RAR-related Orphan Receptor gamma (RORg), RORC (gene 6097) (UniProt P51449); test: ATG_RORg_TRANS: Attagene TRANS-FACTORIAL HepG2 Assay for human RAR-related Orphan Receptor gamma (RORg) (AID 2283011)
Summary of the method: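 First, HepG2 liver cells were transfected with GAL4-UAS-driven reporter constructs and the RORg-Gal4 fusion. Next, they were treated with chemical for 24 h. Finally, reporter mRNA was quantified by RT-PCR and capillary electrophoresis, with upward activity fitted against DMSO.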

[8] = biological target: Retinoic acid receptor RXR-alpha (Homo sapiens) (UniProt P19793); test: ATG_RXRa_TRANS: Attagene TRANS-FACTORIAL HepG2 Assay for human Retinoid X Receptor alpha (RXRa) (AID 2283012)
Summary of the method: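 Measures exogenous chimeric NR-GAL4 activity in transfected HepG2 liver cells after 24 h of dosing. Induced reporter mRNA was detected by RT-PCR with capillary electrophoresis, and gain of signal was analysed against DMSO.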

[9] = biological target: human Thyroid Receptor alpha (THRa1), THRA (gene 7067) (UniProt P10827); test: ATG_THRa1_TRANS: Attagene TRANS-FACTORIAL HepG2 Assay for human Thyroid Receptor alpha (THRa1) (AID 2283014)
Summary of the method: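 Reporter transcript induction, read by capillary electrophoresis of 6-FAM-labelled RT-PCR products, reflects activity of a transfected THRa1-Gal4 fusion in HepG2 liver cells. Cells were dosed for 24 h; activity was fitted in the positive direction against DMSO.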

[10] = biological target: Peroxisome proliferator-activated receptor gamma (Homo sapiens) (UniProt P37231); test: ATG_PPARg_TRANS: Attagene TRANS-FACTORIAL HepG2 Assay for human Peroxisome Proliferator-activated Receptor-gamma (PPARg) (AID 2283007)
Summary of the method: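 Human hepatoma HepG2, transient MRTU transfection, 24 h treatment. mRNA reporter signal by RT-PCR plus capillary electrophoresis, fluorescence detection; fitted for increase over DMSO negative control.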

[11] = biological target: human RAR-related Orphan Receptor beta (RORb), RORB (gene 6096) (UniProt Q92753); test: ATG_RORb_TRANS: Attagene TRANS-FACTORIAL HepG2 Assay for human RAR-related Orphan Receptor beta (RORb) (AID 2283010)
Summary of the method: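 Transfect HepG2 with multiple GAL4-UAS reporter transcription units; dose chemicals for 24 h; isolate RNA, reverse-transcribe and PCR-amplify reporter sequences; label, digest and resolve fragments by capillary electrophoresis; fit increases relative to DMSO.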

[12] = biological target: human Retinoid X Receptor beta (RXRb), RXRB (gene 6257) (UniProt P28702); test: ATG_RXRb_TRANS: Attagene TRANS-FACTORIAL HepG2 Assay for human Retinoid X Receptor beta (RXRb) (AID 2283013)
Summary of the method: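 Chimeric receptor-Gal4 activity was assessed in transiently transfected human HepG2 cells after 24 h exposure. Transcripts from GAL4-UAS reporters were quantified by fluorescent RT-PCR and capillary electrophoresis, with DMSO as negative control and baseline.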

Measured: AC50

Sequence of Retinoic acid receptor alpha (Homo sapiens) (P10276 whole entry, looked up, the tested form may be a part): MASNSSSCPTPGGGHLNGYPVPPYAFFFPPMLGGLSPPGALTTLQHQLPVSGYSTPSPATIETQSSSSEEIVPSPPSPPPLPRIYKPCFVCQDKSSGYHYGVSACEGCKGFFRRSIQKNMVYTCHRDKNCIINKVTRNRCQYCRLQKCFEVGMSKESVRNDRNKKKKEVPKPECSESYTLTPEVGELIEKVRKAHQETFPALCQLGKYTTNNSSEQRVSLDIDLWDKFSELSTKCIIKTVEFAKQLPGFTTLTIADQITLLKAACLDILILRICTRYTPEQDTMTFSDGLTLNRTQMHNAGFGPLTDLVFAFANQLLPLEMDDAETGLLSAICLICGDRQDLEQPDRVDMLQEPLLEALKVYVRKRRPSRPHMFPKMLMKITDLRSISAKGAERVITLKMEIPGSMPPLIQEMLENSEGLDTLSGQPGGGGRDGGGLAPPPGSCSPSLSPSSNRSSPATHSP
Sequence of human Peroxisome Proliferator-activated Receptor alpha (PPARa), PPARA (gene 5465) (Q07869 whole entry, looked up, the tested form may be a part): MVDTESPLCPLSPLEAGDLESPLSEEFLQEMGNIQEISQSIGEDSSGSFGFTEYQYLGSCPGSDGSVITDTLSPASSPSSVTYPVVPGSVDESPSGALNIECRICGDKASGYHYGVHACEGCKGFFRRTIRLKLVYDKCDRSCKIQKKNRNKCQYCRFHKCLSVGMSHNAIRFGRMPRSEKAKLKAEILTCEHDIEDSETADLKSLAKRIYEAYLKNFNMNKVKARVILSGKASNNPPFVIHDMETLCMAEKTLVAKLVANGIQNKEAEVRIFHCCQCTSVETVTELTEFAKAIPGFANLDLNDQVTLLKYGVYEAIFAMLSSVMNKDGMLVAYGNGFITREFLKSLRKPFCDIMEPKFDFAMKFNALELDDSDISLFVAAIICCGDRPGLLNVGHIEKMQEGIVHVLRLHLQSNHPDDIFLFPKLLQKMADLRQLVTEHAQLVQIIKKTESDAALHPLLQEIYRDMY
Sequence of Peroxisome proliferator-activated receptor gamma (Homo sapiens) (P37231 whole entry, looked up): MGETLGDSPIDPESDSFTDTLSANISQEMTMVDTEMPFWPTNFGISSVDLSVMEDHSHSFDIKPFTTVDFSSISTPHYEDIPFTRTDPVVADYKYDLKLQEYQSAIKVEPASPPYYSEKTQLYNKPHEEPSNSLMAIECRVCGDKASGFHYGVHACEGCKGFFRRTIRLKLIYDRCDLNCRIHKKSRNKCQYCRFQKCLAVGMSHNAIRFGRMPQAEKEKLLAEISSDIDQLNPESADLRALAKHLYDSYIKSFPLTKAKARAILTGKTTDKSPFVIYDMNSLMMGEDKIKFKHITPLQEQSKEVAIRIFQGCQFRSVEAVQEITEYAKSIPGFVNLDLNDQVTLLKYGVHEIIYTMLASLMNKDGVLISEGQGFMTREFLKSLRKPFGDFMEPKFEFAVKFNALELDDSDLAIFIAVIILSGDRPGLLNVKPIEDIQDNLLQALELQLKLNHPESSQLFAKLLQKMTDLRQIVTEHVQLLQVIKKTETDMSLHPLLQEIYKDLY
Sequence of human RAR-related Orphan Receptor gamma (RORg), RORC (gene 6097) (P51449 whole entry, looked up, the tested form may be a part): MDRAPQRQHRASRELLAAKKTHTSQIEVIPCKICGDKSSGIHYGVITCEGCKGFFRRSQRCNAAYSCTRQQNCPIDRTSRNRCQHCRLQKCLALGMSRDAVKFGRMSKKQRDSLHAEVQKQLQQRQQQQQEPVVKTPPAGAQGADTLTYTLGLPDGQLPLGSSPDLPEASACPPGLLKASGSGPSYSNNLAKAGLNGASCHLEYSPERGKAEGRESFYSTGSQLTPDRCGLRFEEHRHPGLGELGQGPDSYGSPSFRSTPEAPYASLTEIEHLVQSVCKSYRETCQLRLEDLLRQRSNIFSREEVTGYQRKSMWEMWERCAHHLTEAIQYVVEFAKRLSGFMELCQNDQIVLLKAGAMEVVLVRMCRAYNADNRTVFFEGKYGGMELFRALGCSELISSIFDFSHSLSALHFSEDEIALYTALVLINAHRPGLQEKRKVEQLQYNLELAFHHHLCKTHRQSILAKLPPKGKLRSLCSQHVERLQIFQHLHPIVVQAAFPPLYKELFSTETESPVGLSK
Sequence of human Thyroid Receptor alpha (THRa1), THRA (gene 7067) (P10827 whole entry, looked up, the tested form may be a part): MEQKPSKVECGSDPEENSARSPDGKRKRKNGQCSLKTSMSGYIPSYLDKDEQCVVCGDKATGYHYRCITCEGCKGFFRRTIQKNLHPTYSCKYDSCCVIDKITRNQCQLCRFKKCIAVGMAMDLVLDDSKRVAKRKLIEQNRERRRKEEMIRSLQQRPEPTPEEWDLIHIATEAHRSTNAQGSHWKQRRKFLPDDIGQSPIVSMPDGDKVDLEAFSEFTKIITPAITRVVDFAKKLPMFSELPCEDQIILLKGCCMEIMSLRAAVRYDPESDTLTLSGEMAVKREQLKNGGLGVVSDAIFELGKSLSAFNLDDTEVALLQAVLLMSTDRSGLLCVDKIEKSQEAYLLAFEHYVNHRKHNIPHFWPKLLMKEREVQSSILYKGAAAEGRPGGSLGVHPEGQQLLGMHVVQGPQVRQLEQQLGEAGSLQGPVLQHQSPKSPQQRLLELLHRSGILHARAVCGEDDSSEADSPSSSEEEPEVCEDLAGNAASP
Sequence of human Retinoic Acid Receptor gamma (RARg), RARG (gene 5916) (P13631 whole entry, looked up, the tested form may be a part): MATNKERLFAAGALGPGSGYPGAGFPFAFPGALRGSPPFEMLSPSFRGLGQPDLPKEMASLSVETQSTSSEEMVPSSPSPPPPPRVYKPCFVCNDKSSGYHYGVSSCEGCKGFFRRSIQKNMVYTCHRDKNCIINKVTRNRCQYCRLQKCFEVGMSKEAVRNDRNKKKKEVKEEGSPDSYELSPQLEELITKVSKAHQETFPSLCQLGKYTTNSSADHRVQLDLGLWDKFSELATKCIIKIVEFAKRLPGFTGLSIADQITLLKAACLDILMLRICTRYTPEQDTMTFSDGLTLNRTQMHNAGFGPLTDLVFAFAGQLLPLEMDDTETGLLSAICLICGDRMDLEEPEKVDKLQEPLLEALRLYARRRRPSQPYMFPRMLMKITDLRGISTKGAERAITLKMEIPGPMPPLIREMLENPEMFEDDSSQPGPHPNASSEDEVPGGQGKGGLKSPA
Sequence of human Peroxisome Proliferator-activated Receptor delta (PPARd), PPARD (gene 5467) (Q03181 whole entry, looked up, the tested form may be a part): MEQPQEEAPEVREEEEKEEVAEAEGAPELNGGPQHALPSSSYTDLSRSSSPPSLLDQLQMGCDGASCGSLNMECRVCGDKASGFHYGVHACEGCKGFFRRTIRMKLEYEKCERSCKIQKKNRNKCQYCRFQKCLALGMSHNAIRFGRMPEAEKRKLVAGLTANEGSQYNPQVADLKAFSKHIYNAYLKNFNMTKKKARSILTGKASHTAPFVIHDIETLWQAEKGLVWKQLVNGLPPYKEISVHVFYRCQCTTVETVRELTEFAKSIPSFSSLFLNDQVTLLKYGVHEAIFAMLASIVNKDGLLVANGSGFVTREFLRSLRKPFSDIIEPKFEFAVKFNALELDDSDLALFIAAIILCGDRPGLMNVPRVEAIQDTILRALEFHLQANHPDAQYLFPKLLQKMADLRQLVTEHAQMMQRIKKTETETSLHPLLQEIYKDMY
Sequence of Nuclear receptor subfamily 1 group I member 2 (Homo sapiens) (O75469 whole entry, looked up, the tested form may be a part): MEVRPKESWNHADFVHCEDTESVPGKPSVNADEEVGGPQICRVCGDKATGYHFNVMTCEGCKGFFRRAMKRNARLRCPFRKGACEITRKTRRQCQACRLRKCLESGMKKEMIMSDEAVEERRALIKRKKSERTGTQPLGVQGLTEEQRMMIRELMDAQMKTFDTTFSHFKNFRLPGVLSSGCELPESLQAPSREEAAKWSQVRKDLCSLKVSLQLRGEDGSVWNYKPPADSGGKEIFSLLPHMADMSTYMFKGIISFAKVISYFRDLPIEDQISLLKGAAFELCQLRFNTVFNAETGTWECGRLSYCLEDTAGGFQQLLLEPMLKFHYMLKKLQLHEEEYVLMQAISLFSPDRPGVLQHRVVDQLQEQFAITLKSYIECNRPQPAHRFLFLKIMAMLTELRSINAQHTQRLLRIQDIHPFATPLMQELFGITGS
Sequence of human RAR-related Orphan Receptor beta (RORb), RORB (gene 6096) (Q92753 whole entry, looked up, the tested form may be a part): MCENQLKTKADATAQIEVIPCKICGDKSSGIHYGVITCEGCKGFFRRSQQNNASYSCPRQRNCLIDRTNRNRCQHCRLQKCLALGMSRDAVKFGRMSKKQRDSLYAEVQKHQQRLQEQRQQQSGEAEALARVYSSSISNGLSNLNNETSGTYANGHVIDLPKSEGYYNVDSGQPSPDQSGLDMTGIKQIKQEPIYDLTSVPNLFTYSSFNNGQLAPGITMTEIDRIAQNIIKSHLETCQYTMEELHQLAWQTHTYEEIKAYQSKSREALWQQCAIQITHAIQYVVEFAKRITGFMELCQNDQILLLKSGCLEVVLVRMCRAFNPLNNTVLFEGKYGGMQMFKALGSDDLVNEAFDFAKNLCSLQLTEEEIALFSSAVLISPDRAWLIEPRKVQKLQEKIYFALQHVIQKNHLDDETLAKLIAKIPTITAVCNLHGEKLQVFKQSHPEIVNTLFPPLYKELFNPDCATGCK
Sequence of Retinoic acid receptor RXR-alpha (Homo sapiens) (P19793 whole entry, looked up, the tested form may be a part): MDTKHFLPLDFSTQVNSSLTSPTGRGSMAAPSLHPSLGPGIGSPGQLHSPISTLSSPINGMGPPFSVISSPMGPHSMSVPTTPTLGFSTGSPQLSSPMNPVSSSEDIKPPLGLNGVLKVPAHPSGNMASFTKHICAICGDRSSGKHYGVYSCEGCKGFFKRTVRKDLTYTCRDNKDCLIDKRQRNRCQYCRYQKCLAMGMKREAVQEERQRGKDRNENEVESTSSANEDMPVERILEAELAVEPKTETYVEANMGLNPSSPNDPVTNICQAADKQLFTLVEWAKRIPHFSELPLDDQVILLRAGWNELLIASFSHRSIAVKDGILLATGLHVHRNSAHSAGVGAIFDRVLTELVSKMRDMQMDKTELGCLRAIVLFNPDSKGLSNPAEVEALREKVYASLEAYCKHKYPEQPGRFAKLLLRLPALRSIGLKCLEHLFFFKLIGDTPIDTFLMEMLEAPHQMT

C=C(C)CCCC
not listed: [10] | [11] | [12]
inactive: all other assays above

CN1CN(C)CN(C)C1
inactive: [1] | [3] | [4] | [10] | [6] | [7] | [8]

CC(=O)c1ccccc1N
not listed: [3] | [4] | [6] | [10]
inactive: all other assays above

Cc1ccc2c(c1)OCC(=O)CO2
inactive: [1] | [2] | [10] | [5] | [7]

CCCCCCCCCCCCCCCCC
inactive: [1] | [2] | [11] | [12]

O=C1c2ccccc2C(=O)c2c(Cl)cccc21
active: [5] 2.73 µM | [12] 28.4 µM
not listed: [3] | [7] | [11]
inactive: all other assays above

CSc1ccc(O)cc1C
not listed: [4] | [11]
inactive: all other assays above

Cc1cc(=O)[nH]c(C(C)C)n1
inactive: [1] | [2] | [5] | [6] | [11] | [7]

CCCCCCCC/C=C\CCCCCCCC(=O)OCC(O)CO (configuration not stated)
active: [1] 27.7 µM | [10] 27.3 µM
inactive: [2] | [5] | [9]

COCCC(=O)OC
inactive: [1] | [2] | [10] | [5] | [7] | [9]

CC(C)OC(=O)COc1ccc(Cl)cc1Cl
inactive: [1] | [10] | [5] | [6] | [11]

CCC/C=C/CO
inactive: [1] | [2] | [4] | [10] | [5] | [11] | [8]

Oc1ccc(C2(c3ccc(O)c(C4CCCCC4)c3)CCCCC2)cc1C1CCCCC1
active: [10] 2.92 µM | [5] 0.977 µM
inactive: [1] | [4] | [6] | [9]

CC1CCCCC1
not listed: [2] | [3] | [8] | [11]
inactive: all other assays above

CCc1cccc(C)c1N(C(=O)C(=O)O)C(C)COC (configuration not stated)
inactive: [1] | [2] | [10] | [5] | [11] | [7] | [8]

CC1=CCC(=O)O1
inactive: [1] | [2] | [3] | [4] | [10] | [8] | [12]

CCCCCCCCn1sc(Cl)c(Cl)c1=O
inactive: [1] | [2] | [5] | [7] | [8]
active: [10] 11.1 µM

CC(C)CC=C(C=O)c1ccccc1
active: [10] 39.5 µM | [5] 0.891 µM
inactive: [1] | [2]

O=C(Cl)c1ccc(Cl)cc1Cl
inactive: [1] | [2] | [4] | [10] | [6] | [7] | [9]

CCC(Cc1c(I)cc(I)c(N)c1I)C(=O)O (configuration not stated)
inactive: [2] | [5] | [9]
active: [1] 35.9 µM | [10] 29.5 µM

CCOC(=O)CCC(C)=O
inactive: [1] | [2] | [5]

CSc1ccc(Cl)cc1
inactive: [1] | [2] | [5] | [11] | [7] | [9]

C[Si](C)O[Si](C)C
inactive: [1] | [2] | [3] | [6] | [7] | [8]

F[Si-2](F)(F)(F)(F)F
inactive: [1] | [2] | [3] | [5] | [7] | [8] | [9]

CCCCCC/C=C/CCCCCCCC(=O)O
active: [1] 37.6 µM | [8] 100 µM
inactive: [2] | [10] | [6] | [11] | [7]

CC(C)(C)c1cc(Cc2cc(C(C)(C)C)c(O)c(C(C)(C)C)c2)cc(C(C)(C)C)c1O
inactive: [3] | [4] | [10] | [6] | [8] | [9]
active: [5] 0.631 µM | [12] 15.7 µM

CCOC(OCC)OCC
inactive: [2] | [4] | [10] | [11] | [7] | [8]

O=C1OC(=O)c2ccc3c4c(ccc1c24)C(=O)OC3=O
inactive: [2] | [10] | [5] | [7] | [9]

C=CCOC(=O)CC(C)C
inactive: [11] | [7]

N#CCCOCCC#N
inactive: [4] | [10] | [5] | [6] | [7] | [8] | [9]

O=c1cccc[nH]1
inactive: [3] | [4] | [10] | [11] | [7] | [8] | [12]

CC1=CCC2C(=O)OC(=O)C2C1 (configuration not stated)
inactive: [1] | [6]

CC(C)(C)c1cc(CCC(=O)OCC(COC(=O)CCc2cc(C(C)(C)C)c(O)c(C(C)(C)C)c2)(COC(=O)CCc2cc(C(C)(C)C)c(O)c(C(C)(C)C)c2)COC(=O)CCc2cc(C(C)(C)C)c(O)c(C(C)(C)C)c2)cc(C(C)(C)C)c1O
inactive: [2] | [11] | [7]
active: [12] 22.3 µM

CCc1ccc(C)nc1
inactive: [4] | [10] | [7]
